Screening results (PubChem)
Hits are enriched below; roughly 1.6% of the tested compounds scored in any of these assays.
KCNH2 WT inh: inhibitors of human wildtype KCNH2 potassium channel. U2OS, BacMam KCNH2, thallium flux FluxOr; hits give low values. AID 720551. 0.37% of 340,000 active. activity change, % at 1.84 µM. Q12809;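 active = maximum activity change below -70%; inconclusive = maximum activity change between -70% and -50%; inactive = maximum activity change above -50%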; note: % is set by controls: 0 for no effect and ±100 for the full control effect
Target sequence (Q12809 whole entry, looked up): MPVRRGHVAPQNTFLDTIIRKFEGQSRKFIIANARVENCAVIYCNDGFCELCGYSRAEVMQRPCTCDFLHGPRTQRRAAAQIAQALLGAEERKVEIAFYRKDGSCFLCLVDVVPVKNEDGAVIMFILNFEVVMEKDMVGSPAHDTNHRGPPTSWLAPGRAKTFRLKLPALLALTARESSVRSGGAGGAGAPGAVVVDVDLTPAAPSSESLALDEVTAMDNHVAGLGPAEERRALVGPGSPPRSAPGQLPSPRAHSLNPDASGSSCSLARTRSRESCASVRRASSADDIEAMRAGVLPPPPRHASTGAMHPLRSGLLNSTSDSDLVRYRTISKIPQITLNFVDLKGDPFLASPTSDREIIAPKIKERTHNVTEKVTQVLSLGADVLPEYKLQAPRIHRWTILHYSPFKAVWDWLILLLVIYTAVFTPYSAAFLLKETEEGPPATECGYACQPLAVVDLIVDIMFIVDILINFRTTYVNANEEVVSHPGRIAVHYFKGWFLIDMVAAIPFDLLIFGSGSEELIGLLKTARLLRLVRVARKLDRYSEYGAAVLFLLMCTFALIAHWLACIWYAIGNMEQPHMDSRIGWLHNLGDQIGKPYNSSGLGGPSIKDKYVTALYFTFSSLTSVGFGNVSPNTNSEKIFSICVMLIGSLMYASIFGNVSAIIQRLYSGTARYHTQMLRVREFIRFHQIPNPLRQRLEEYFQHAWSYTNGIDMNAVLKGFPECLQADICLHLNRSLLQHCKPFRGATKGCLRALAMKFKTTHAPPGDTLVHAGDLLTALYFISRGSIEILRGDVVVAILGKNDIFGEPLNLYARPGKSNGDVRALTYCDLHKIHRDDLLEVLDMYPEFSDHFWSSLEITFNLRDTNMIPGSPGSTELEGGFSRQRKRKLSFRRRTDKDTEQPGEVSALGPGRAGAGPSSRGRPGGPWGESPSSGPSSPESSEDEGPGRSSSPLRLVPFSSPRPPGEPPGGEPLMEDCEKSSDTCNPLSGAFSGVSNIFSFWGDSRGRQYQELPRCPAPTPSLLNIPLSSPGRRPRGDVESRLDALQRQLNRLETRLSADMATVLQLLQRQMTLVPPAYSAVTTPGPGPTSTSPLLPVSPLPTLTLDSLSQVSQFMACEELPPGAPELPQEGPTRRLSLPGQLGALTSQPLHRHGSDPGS
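U2OS cells transduced with wild-type KCNH2 virus are loaded with FluxOr dye for 45 min, and thallium flux is measured in kinetic reads before and after stimulation buffer. Rate constants are normalized to DMSO controls.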
gsp ag: agonists of gsp mutant (McCune-Albright syndrome). gsp mutant cells, cAMP HTRF, 30 min. Potency, µM (doses to about 76.9 µM), for inactives: at the highest dose activation (cAMP increase), most hits filed as activators. 0.13% of 340,000 active. AID 624287; active = well fitted activation curve with a large enough effect; inconclusive = small, poorly fitted or top-dose-only effect, or another doubt; inactive = no such curve, though single readings can be large or run the other way; cell line not stated here;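 note: phosphodiesterase inhibitor Ro 20-1724 added with compounds to block cAMP breakdown; potency is the fitted concentration of half-maximal effect; nearly all actives have a fitted effect of over 60% in size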
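Cells stably selected in G418 were plated at 2000/well, grown 16-24 hr, then given compounds in DMSO with the PDE inhibitor […] (300 uM solution added) for 30 min at 37C; cAMP was read by HTRF.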
Akt phos inh: blocks phosphorylation of Akt; Neuro2A IGF-stimulated pAkt S473 HTRF, 20 min; hits give low values; activity change, % for hits at 50 µM; 0.32% of 360,000 active; AID 651550; in the data active = activity change below about -80%; inconclusive = mostly about -51% to -80%; note: % is set by controls: 0 for no effect and ±100 for the full control effect
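Neuro2A cells in DMEM with 0.5% FBS, overnight at 37 deg C, given compound at single 50 µM final, then IGF (6 nM final) for 20 min at 37 deg C. Lysed; phospho-Akt Ser473 by HTRF after 24 h, 665/615 ratio.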
Glioma ERSR ind: induces the endoplasmic reticulum stress response in human glioma cells; U87-MG GRP78 promoter luciferase reporter, 16 h; Potency, µM, for the others: at the highest dose activation, most hits filed as activators; 0.02% of 420,000 active; AID 602332; active = well fitted activation curve with a large enough effect; inconclusive = small, poorly fitted or top-dose-only effect; inactive = no such curve, though single readings can be large or run the other way; note: potency is the fitted concentration of half-maximal effect; series mostly up to about 76 µM; % of control where 0% means no effect; nearly all actives have a fitted effect of over 35% in size
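ERSR induction read as luciferase luminescence (Bright-Glo, 10 min at room temperature) in stably transfected human U87-MG glioma cells exposed to compounds for 16 h, using GRP78 as sensor.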
KCNH2 3.1 block: inhibitors of human KCNH2 3.1 potassium channel isoform. 0.95% of 340,000 active. U2OS KCNH2 3.1, thallium flux FluxOr; hits give low values. activity change, % (tested at about 1.8 µM);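 active = maximum activity change below -70%; inconclusive = maximum activity change from -70% to -50%; inactive = maximum activity change above -50%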;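 note: thallium influx rate constant from kinetic fluorescence after stimulation buffer; % is set by controls: 0 for no effect and ±100 for the full control effect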
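Thallium flux read-out: FluxOr dye with Red40 quencher in HBSS/HEPES, 45 min at RT. Rate constants from kinetic reads were normalized to positive and negative DMSO controls. Cells: U2OS virally expressing the 3.1 isoform.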
gsp antagonist: gsp mutant antagonism; 0.4% of 340,000 active; AID 624288; gsp-mutant cells, cAMP HTRF, 30 min; Potency, µM (titrated, usually from 76.9 µM), inactives show at the top dose activity change, negative = inhibition, usual class: inhibitors; calls by dose curve; cell line not stated here;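 note: intracellular cAMP measured with PDE inhibitor Ro 20-1724 present during compound exposure; potency is the fitted concentration of half-maximal effect; % is set by controls: 0 for no effect and ±100 for the full control effect; nearly all actives have a fitted effect of over 65% in size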
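Cells in G418 medium, seeded 16-24 h, 37C; buffer exchange to DPBS + 1 mM CaCl2, 0.5 mM MgCl2, 0.05% BSA; cpds in DMSO + […] (300 uM stock), 30 min 37C; HTRF cAMP detection.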
The depositor's hits bear a star; i = inactive; u = inconclusive; x = no result given; [ ] = remark or other dose.

SMILES	KCNH2 WT inh	gsp ag	Akt phos inh	Glioma ERSR ind	KCNH2 3.1 block	gsp antagonist
Nc1ccccc1Nc1c(F)c(F)nc(F)c1Cl	2.1	-10.1%	i	-1.6%	-72.5*	-4.8%
Cc1cnc(-n2ncc(C(=O)NCCN3CCOCC3)c2-c2cccs2)nc1-c1ccc(F)cc1	x	x	x	-2.1%	x	x
CC(C)(CO)NC(=O)c1cnn(-c2ncc3c(n2)-c2ccccc2CC3)c1C1CC1	x	x	x	5.7%	x	x
Cc1ccccc1OCc1nnc(SCC(=O)Nc2ccc3c(c2)oc2ccccc23)n1C	-1.5	-8.1%	-99.7%*	-3.6%	-2.7	2.7%
CCN(CC)c1ccc(/C=C/c2sc3ccccc3[n+]2CCCCI)cc1	x	x	x	-8.4%	x	x
COc1ccc(CNC(=O)C2(CC3CC(c4ccccc4)=NO3)CCN(C(=O)OC(C)(C)C)CC2)cc1 (stereo not given)	2.5	22.8%	i	0.4%	5.5	-18.8%
COc1ccccc1NC(=O)C(C)N1CCN(C/C=C/c2ccccc2)CC1 (stereo not given)	-81.8*	-21.5%	i	-0.3%	-94.7*	1.1%
COc1ccc(OC)c(C(=O)N(Cc2cc3cccc(C)c3nc2N2CCC(O)CC2)C2CC2)c1	x	x	x	-3.1%	x	x
Cc1ccccc1CC1(CO)CCCN(C(=O)c2ccoc2)C1 (stereo not given)	6.6	-74.5%	i	-5.1%	-8.5	x
COc1ccc(C(=O)Nc2ccc(N3CCN(Cc4ccccc4)CC3)cc2)cc1	12.0	10.2%[15.4 µM]	i	-9.5%	-85.0*	10.0%
CN(C)c1ccc(C2/C(=C(/O)c3ccc(Br)cc3)C(=O)C(=O)N2C)cc1 (stereo not given)	-1.5	-2.5%	i	-3.3%	-175.8*	1.9%
O=C(CSc1nnc(-c2ccccn2)n1Cc1ccco1)c1ccc(Cl)cc1	-1.4	0.9%	-109.8%*	-1.0%	5.3	-4.5%
CCN(CC)c1nc(N(CC)CC)[nH]c(=O)n1	14.8	17.6%	i	-1.7%	-1.1	-0.5%
N#Cc1ccccc1/C=N/Nc1nc(-c2ccccc2)c2cc(Br)ccc2n1	5.0	-1.2%	i	u	-9.5	-5.1%
Cc1c(-c2ccccc2)[nH]n2c(=O)c3c(nc12)CCCC3	7.4	-113.6%	i	8.7%	-92.0*	-0.9%
Cc1cccc(CNCCn2cc(C(=O)Nc3ccccc3)nn2)c1	x	x	x	4.2%	x	x
CCCCN(C)C(=S)Nc1ccc2nc(N3CCN(CC)CC3)cc(C)c2c1	9.2	-12.8%	i	-2.0%	-1.5	6.8%
CC(=O)c1ccc(N2CCN(C(=O)CCCn3c(=O)[nH]c4ccc(Br)cc4c3=O)CC2)cc1	-2.7	19.9%	i	-6.3%	-29.3	35.5µM*
CC1Cc2cc(/C(O)=C3\C(=O)C(=O)N(Cc4ccncc4)C3c3ccccc3F)ccc2O1 (stereo not given)	2.0	3.16µM*	i	-0.8%	10.9	6.7%
CCOC(=O)C1CCN(C(=O)Cn2ncc3c4ccccc4n(Cc4ccccc4)c3c2=O)CC1	x	x	x	31.6µM*	x	x
COc1cc(C)c(CN2CCOc3ccc(C(O)c4cccnc4)cc3C2)cc1C (stereo not given)	x	x	x	-5.3%	x	x
Clc1ccc(-c2csc(NNC3=NCCCCC3)n2)cc1	14.4	1.6%	-111.5%*	u	-8.5	18.8%
Cc1ccc(S(=O)(=O)C(c2ccccc2)c2c(C)noc2C)cc1 (stereo not given)	15.8	0.6%	i	-4.0%	-5.7	-9.5%
CCCCCCNc1nc(NCc2ccco2)nc(OCC)n1	-24.5	22.0%	i	1.9%	-73.5*	u
Cc1ccc(OCC(=O)Nc2ccc(N3CCN(C(=O)c4ccco4)CC3)cc2)cc1C	7.1	1.2%[15.4 µM]	i	-5.9%	-2.2	44.7µM*
SMILES	KCNH2 WT inh	gsp ag	Akt phos inh	Glioma ERSR ind	KCNH2 3.1 block	gsp antagonist
Cc1ccc(N2C(=O)c3cccc4c(N5CCN(C)CC5)ccc(c34)C2=O)c2cccnc12	3.8	21.0%	i	-2.2%	5.0	-5.1%
CC1CCN(CCCCOc2ccc(C(=O)c3ccccc3)cc2)CC1	57.2	0.3%	i	-6.9%	-41.4	14.6%
COc1ccc(CNCCC(c2ccc(OC)cc2)c2ccccc2OC)cc1 (stereo not given)	-32.9	-13.9%	i	-2.2%	-72.3*	1.2%
N#C/C(=N\Nc1ccc(Cl)cc1)C(=O)c1ccccc1	-15.2	-3.2%[15.4 µM]	i	-1.1%	-1.7	28.2µM*
O=C(NCCCN1CCN(c2ccc(F)cc2)CC1)NC12CC3CC(CC(C3)C1)C2	u	-7.4%	i	-5.2%	-82.6*	6.0%
CS(=O)(=O)c1ccc2nc(NC(=O)c3ccc(Cn4cc(Br)cn4)o3)sc2c1	-5.7	20.6%	i	-2.7%	-94.8*	-23.0%
CC(=O)OCC(=O)[C@@]1(O)[C@H](C)C[C@H]2C3C[C@H](F)C4=CC(=O)C=CC4(C)C3[C@@H](O)CC21C (stereo not given in full)	x	x	x	-1.9%	x	x
COC(=O)C1CCN(Cc2ccc3c(c2)CN(C(=O)c2sc(C)nc2C)CCO3)CC1	x	x	x	-4.6%	x	x
N#C/C(=C(/O)c1ccco1)c1nc2ccccc2s1	1.9	-16.3%	i	5.2%	7.6	35.5µM*
Cc1cc2c(=O)oc(-c3ccccc3Br)nc2s1	1.6	0.6%[15.4 µM]	i	1.4%	0.2	35.5µM*
O=C(O)c1ccc2c(c1)C(=O)N(NC(=O)c1ccccc1)C2=O	-230.1*	10.5%	i	-0.8%	-7.5	9.5%
CCC[C@H]1COCCS(=O)(=O)N1Cc1ccc(F)cc1	x	x	x	-3.4%	x	x
Nc1ccccc1Nc1cc(-c2cccc(Cl)c2)nn1-c1ccccc1	-4.9	17.2%	i	0.9%	-8.4	-18.9%
Cc1ccc(-n2c(-c3cccc(C)c3)n[nH]c2=S)cc1	3.3	32.2%	i	-0.6%	7.9	-3.7%
CCn1c(C)nc2cc(C(=O)NNS(=O)(=O)c3c(C)c(C)cc(C)c3C)ccc21	0.0	-7.3%	-120.0%*	-1.1%	-5.2	0.9%
Cc1ccc(Sc2c([N+](=O)[O-])c(=O)n(C)c3ccccc23)cc1	-1.7	7.2%	i	u	7.0	u
Cc1ccc(CN2CCc3nnc(C(NS(C)(=O)=O)C(C)C)n3CC2)cc1C (stereo not given)	x	x	x	-3.4%	x	x
O=C(CSc1nc2ccc([N+](=O)[O-])cc2[nH]1)NC1CCCCCC1	2.9	11.8%[15.4 µM]	i	-3.7%	8.3	39.8µM*
COc1ccc(CNCCC(c2ccc(F)cc2)c2ccc(OC(C)C)cc2)cc1OC (stereo not given)	-36.6	0.7%	i	-5.8%	u	-12.0%
Cc1ccc2nc(N/N=C\c3ccc([N+](=O)[O-])o3)nc(-c3ccccc3)c2c1	-44.3	-23.0%	i	-3.3%	-97.3*	-3.3%[15.4 µM]
O=C(c1cccc(Cn2cccn2)c1)N1CCC(n2c(C3CCCO3)nc3cc(C(F)(F)F)ccc32)CC1 (stereo not given)	x	x	x	9.7%	x	x
O=C(NCC1Cc2cccc(-c3ncccn3)c2O1)C1CCOC1 (stereo not given)	x	x	x	-2.0%	x	x
